Here are results for 29 compounds from PubChem BioAssay (NCATS).

Experiment [1] in a line: qHTS for Activators of Parkin Expression: LOPAC Validation Assay (NLuc Reporter) (AID 720572; also: potency is read from the fitted curve at half-maximal effect). The essentials:
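NLuc signal, read 10 min after reagent and following a prior FLuc read, is normalized to DMSO (0) and positive controls (100%). Cells: neuronal Parkin-promoter coincidence reporter line; compounds tested 7-point, 24 h, 37 C, 5% CO2.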
On the technique in general: In qHTS, concentration-response curves come from the screen itself.

The nature of experiment [2]: qHTS for Activators of Parkin Expression: LOPAC Validation Assay (FLuc Reporter) (AID 720573). A digest of the protocol: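 FLuc luminescence read-out from a neuronal line expressing a Parkin-promoter-driven coincidence reporter. Cells treated 24 h at 37 C, 5% CO2 with compounds at 7 concentrations; signal increase normalized to DMSO and positive control.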
Experiment [3] is described as follows: qHTS assay for small molecule agonists of the antioxidant response element (ARE) signaling pathway measured by Nrf2-dependant transcriptional activity (AID 720636; active = well fitted curve in the direction sought with a large enough effect in the repeat runs; an effect the other way counts as inactive or inconclusive; also: % of control where 0% means no effect). The essentials:
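Nrf2-dependent transcription read as ONE-Glo luciferase signal from ARE-luc HepG2 reporter cells after 16 hr compound treatment at 37 C, 5% CO2, in assay medium with 1% dialyzed FBS.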

Experiment [4] in a line: qHTS assay for small molecule agonists of the antioxidant response element (ARE) signaling pathway measured by Nrf2-dependant transcriptional activity - cell viability counter screen (AID 720653; active = well fitted curve in the direction sought with a large enough effect in the repeat runs; an effect the other way counts as inactive or inconclusive; also: potency is read from the fitted curve at half-maximal effect; as to max response: % is scaled to controls: 0 for no effect and ±100 for the full control effect). As to conditions: ARE-bla HepG2 viability, CellTiter-Glo ATP luminescence, 16 h; max response: hits give low values. A digest of the protocol:
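ARE-bla HepG2 cells treated with compounds for 16 h at 37C; this counter screen measures viability as intracellular ATP by CellTiter-Glo luminescence after 30 min at room temperature.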

Experiment [5] has as its target T1, Hexokinase-4 (Homo sapiens) + Glucokinase regulatory protein (Homo sapiens) (UniProt P35557+Q14397). Put plainly: qHTS assay for inhibitors of recombinant human GCK-GKRP interaction: Diaphorase-coupled assay (AID 743205). A digest of the protocol:
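Resorufin fluorescence (525/590 nm), read each minute over 30 min, reports GCK activity coupled via G6PDH and diaphorase. Reaction: 10 nM GST-GCK, 10 nM FLAG-GKRP, 5 mM glucose, 0.4 mM ATP, 0.15 mM NADP+, 0.1 mM resazurin.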

The target of experiment [6] is T1, Hexokinase-4 (Homo sapiens) + Glucokinase regulatory protein (Homo sapiens). Nature of the experiment: qHTS assay for inhibitors of recombinant human GCK-GKRP interaction: ADP-Glo assay (AID 743206).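 Also: plate controls were DMSO plus enzyme for no effect and no enzyme for full effect.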 The essentials: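 Pin-transferred compounds meet a 15 nM GST-GCK/15 nM FLAG-GKRP/2 uM S6P mix (dispense concentrations). ATP is then added to 0.4 mM final with 5 mM glucose, and the reaction runs 60 min at room temperature. ADP is quantified luminescently.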

For experiment [7] the target is unchanged. Put plainly: qHTS assay for inhibitors of recombinant human GCK-GKRP interaction: HTRF assay (AID 743207).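 Also: 0% = DMSO with GCK present and -100% = DMSO wells lacking GCK.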 The essentials: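 HTRF read-out (ex 320 nm; 615/665 nm emission) after 60 min RT equilibration of 5 nM GST-GCK, 5 nM FLAG-GKRP, 2 uM S6P, compound and anti-FLAG/anti-GST detection antibodies; signal normalized between DMSO wells with and without GCK.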

Experiment [8] can be described thus: qHTS Assay for Identifying Gametocytocidal Compounds (AID 743244). Also: potency is read from the fitted curve at half-maximal effect.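 As to max response: % is scaled to controls: 0 for no effect and ±100 for the full control effect; actives lower the fluorescent signal which means gametocytes are killed.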 The conditions noted are these: P. falciparum 3D7 stage III-V gametocytes, alamarBlue, 72 h; max response: hits give low values. The essentials: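 Viability read-out was resazurin reduction (alamarBlue, 24 h) measured at Ex 525/Em 598 nm. Beforehand, late-stage (III-V) 3D7 P. falciparum gametocytes at 20,000 cells/well were incubated with compound 72 h at 37C under 5% CO2.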

A short description of experiment [9]: qHTS assay for cell viability of HEK293 cells (AID 743288). Also: % is scaled to controls: 0 for no effect and ±100 for the full control effect; nearly all actives have a fitted effect of over 50% in size. The conditions noted are these: ATP luminescence (CellTiter-Glo), 18 h, hits give low values. The essentials: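 ATP luminescence (CellTiter-Glo) reports metabolically competent cell number after parental HEK293 cells, 2,000/well, were treated with DMSO-dissolved compounds for 18 h at 37 C; reagent incubation 30 min, room temperature.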

Experiment [10] in a line: qHTS assay for small molecule antagonists of the retinoid-related orphan receptor gamma (ROR-gamma) signaling pathway - cell viability counter screen (AID 720652; active = well fitted curve in the direction sought with a large enough effect in the repeat runs; an effect the other way counts as inactive or inconclusive;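 also: compound exposure lasted 16 hr before ATP read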; also: potency is read from the fitted curve at half-maximal effect). The essentials: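 Steps: seed CHO cells bearing TET-inducible ROR and ROR response element-luciferase; rest 5 hr at 37 C; add compound, then doxycycline; incubate 16 hr; add CellTiter-Glo and read luminescence as ATP-based viability.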

Structures are written as SMILES. Several values for one entry are separate records, joined by “and”; a condition that tells them apart may be missing. Equal entries are not always repeated. Values without a mark were called inactive. Inconclusive results are not listed. Some compounds were tested as several samples or in several runs, with calls that do not always agree. Activity calls are given as the source filed them. Unless noted, calls follow the shape of the dose curve; as a rule, active = well fitted curve in the direction sought with a large enough effect; inconclusive = small, poorly fitted or top-dose-only effect, or another doubt; inactive = no such curve, though single readings can be large; an effect the other way counts as inactive or inconclusive.

T1 sequence (P35557 whole entry, looked up): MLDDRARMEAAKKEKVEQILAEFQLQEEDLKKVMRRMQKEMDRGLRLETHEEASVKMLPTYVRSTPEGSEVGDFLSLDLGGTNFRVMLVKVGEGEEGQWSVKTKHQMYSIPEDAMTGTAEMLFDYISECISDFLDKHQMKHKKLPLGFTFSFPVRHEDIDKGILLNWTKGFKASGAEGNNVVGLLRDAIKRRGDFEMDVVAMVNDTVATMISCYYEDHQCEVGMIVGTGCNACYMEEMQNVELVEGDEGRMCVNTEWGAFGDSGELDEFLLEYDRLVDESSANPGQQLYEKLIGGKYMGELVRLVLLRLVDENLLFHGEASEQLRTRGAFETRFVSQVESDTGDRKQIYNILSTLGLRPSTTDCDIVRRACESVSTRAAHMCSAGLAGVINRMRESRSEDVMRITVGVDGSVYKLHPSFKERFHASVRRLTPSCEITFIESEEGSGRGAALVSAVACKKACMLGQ
T1 sequence (Q14397 whole entry, looked up): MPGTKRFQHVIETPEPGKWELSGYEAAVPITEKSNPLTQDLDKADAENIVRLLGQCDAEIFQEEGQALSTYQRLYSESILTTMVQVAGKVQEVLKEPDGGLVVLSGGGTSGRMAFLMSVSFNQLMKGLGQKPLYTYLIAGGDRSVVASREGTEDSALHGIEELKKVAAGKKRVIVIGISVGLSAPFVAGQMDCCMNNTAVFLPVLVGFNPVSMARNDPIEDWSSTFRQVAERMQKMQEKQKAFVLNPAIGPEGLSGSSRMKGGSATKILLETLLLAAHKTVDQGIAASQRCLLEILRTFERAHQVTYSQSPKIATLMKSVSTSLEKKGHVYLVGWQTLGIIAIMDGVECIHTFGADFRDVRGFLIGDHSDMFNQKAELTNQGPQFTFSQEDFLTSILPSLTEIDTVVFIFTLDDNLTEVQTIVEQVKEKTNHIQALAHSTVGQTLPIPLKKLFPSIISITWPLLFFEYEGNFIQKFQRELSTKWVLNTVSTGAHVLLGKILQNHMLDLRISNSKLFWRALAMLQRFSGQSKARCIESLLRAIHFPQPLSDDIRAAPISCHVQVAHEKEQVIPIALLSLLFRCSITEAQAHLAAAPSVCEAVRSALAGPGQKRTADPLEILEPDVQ

Take `CN(C)CCCN1c2ccccc2CCc2ccccc21`: the Potency result in experiment [1] was “inactive”. Further, the compound was classed as inactive in [2] and in experiment [3]. For the same compound, in experiment [4], the max response was -13.3%.
For `CC1=C(CC(=O)O)c2cc(F)ccc2/C1=C\c1ccc(S(C)=O)cc1` (stereo not given), the Potency entry in [1] was “inactive”. For the same compound, the result in [2], in [5], in [6] and in experiment [7] was inactive. Moreover, the max response in experiment [8] was -9.81% and 32%.
Consider `O=C1N=C(O)CN1/N=C/c1ccc(-c2ccc([N+](=O)[O-])cc2)o1`, for which the Potency result in [1] was “inactive”. Further, the result in experiment [2], in experiment [5], in [6] and in experiment [7] was inactive.
Consider `CCCn1cnc2c1c(=O)n(CCCCC(C)=O)c(=O)n2C`, for which the Potency result in [1] was “inactive”. The compound was classed as inactive in experiment [2], in [5], in experiment [6] and in experiment [7]. Also, in experiment [8], the max response is -8.62% and 26.7%.
For `Cc1cc(N)c2ccccc2[n+]1CCCCCCCCCC[n+]1c(C)cc(N)c2ccccc21`, the Potency entry in experiment [1] was “inactive”. The compound was classed as inactive in experiment [2], in experiment [5], in experiment [6] and in experiment [7].
With `N=c1c[n+](N2CCOCC2)[n-]o1`, the Potency entry in experiment [1] is “inactive”. Further, the call in experiment [2], in experiment [5], in experiment [6] and in experiment [7] was inactive. The max response in [8] is 8.18%.
In the case of `CCCCCCCCCCCCCCCC(=O)NCCO`, the Potency result in experiment [1] is “inactive”. The call in experiment [2], in experiment [5], in experiment [6] and in [7] was inactive. In addition, the max response in experiment [8] is -1.98% and 26.2%.
On to `COCCOC(=O)C1=C(C)NC(C)=C(C(=O)OC/C=C/c2ccccc2)C1c1cccc([N+](=O)[O-])c1` (stereo not given), for which, in [1], the Potency was 5.17 µM (active). Besides, the result in [2], in experiment [5], in experiment [6] and in experiment [7] was inactive. Also, the max response in experiment [8] is 2.31% and 20.4%.
For the compound `NC1CCN(c2cccc(Cl)n2)CC1`, the Potency entry in [1] was “inactive”. The call in experiment [2], in experiment [5], in [6] and in [7] was inactive.
`COc1ccc(Cl)cc1C(=O)NCCc1ccc(S(=O)(=O)NC(=O)NC2CCCCC2)cc1`: the compound was called inactive in experiment [2], in experiment [3], in experiment [5], in experiment [6] and in [7]. Moreover, the max response was -18.1% in experiment [4]; 54% and 5.04% in experiment [8]; -4.82% in experiment [9].
In the case of `CC1(C)[C@@H]2CC[C@@]1(C)C(=O)C2`, the result in experiment [3] was inactive. Besides, the Potency result in [10] was “inactive”. For the same compound, the max response in experiment [4] is -10.3%; in experiment [8] it was -6.95%; in experiment [9], -3.96%.
Regarding `O=C1NS(=O)(=O)c2ccccc21`, in [3], the call was inactive. For the same compound, the values for the max response in [4] and in experiment [9] were -2.82% and 0.942%, respectively.
Take `CCCc1c(OCCCCc2nn[nH]n2)ccc(C(C)=O)c1O`: the result in experiment [3] was inactive. In addition, the max response in [4] was 2.63%; in experiment [8], -10.5%; in [9], -7.07%.
For the compound `Nc1ccc(S(=O)(=O)Nc2nccs2)cc1`, the result in [3] was inactive. Besides, the Potency result in experiment [10] is “inactive”. Also, the max response in [4] is -8.72%; in experiment [8], 3.15%; in [9] it was -1.59%.
Consider `CSc1ccc2c(c1)C(N1CCN(C)CC1)Cc1ccccc1S2` (stereo not given), for which the Potency entry in experiment [1] is “inactive”. Moreover, the outcome in [2], in [6] and in experiment [7] was inactive.
As to `CCCCCCCCCCCCOS(=O)(=O)O`, the result in experiment [3] was inactive. Also, the Potency result in experiment [10] was “inactive”. The values for the max response in experiment [4], in [8] and in experiment [9] were -1.36% [middle of 4 runs], 14.3% and -2.66% [middle of 4 runs], respectively.
Take `O=C1c2c(O)cccc2Cc2cccc(O)c21`: in [3], the outcome was inactive. Besides, the Potency result in [10] is “inactive”. Moreover, the figures for the max response in experiment [4], in [8] and in [9] were -0.576%, 12% and -1.66%, respectively.
With `Cc1c(O)cccc1C(=O)N[C@@H](CSc1ccccc1)[C@H](O)CN1C[C@H]2CCCC[C@H]2C[C@H]1C(=O)NC(C)(C)C`, the compound was classed as inactive in experiment [3]. Also, the Potency in experiment [10] was 66.8 µM (active); in [4], 44.7 µM (active). For the same compound, in experiment [8], the max response is 0.0084%.
Regarding `CCN(CC)CCCC(C)Nc1c2ccc(Cl)cc2nc2ccc(OC)cc12` (stereo not given), in [1], the Potency entry was “inactive”. Besides, the compound was classed as inactive in [2], in experiment [5], in [6] and in [7]. The Potency in [8] is 3.16 µM (active) and 1 µM (active).
Turning to `CN(C)CCOC(C)(c1ccccc1)c1ccccn1` (stereo not given), the compound was classed as inactive in experiment [3], in experiment [5], in experiment [6] and in experiment [7]. In addition, the max response in experiment [4] was -11.9%; in experiment [8], 7.8%; in experiment [9], -4.19%.
In the case of `CCCCC(CC)COC(=O)c1ccccc1O` (stereo not given), the outcome in experiment [3] was inactive. Moreover, the max response in experiment [4] was -10.2%; in experiment [8], 10.2%; in experiment [9], -7.63%.
Take `C=Cc1c(C)c2cc3[nH]c(cc4nc(cc5nc(cc1[nH]2)C(C)=C5CCC(=O)O)C(CCC(=O)O)=C4C)c(C)c3C=C`: the Potency result in experiment [1] is “inactive”. Moreover, the outcome in experiment [2], in [5], in [6] and in experiment [7] was inactive. In addition, the max response in [8] is 11.4% and 22%.
`CC[C@H]1CN2CCc3cc(OC)c(OC)cc3[C@@H]2C[C@@H]1C[C@H]1NCCc2cc(OC)c(OC)cc21`: the Potency result in experiment [1] was “inactive”. For the same compound, the outcome in experiment [5], in [6] and in experiment [7] was inactive.
`CN(C)CCC=C1c2ccccc2CCc2ccccc21`: the Potency result in experiment [1] was “inactive”. The outcome in experiment [2], in experiment [5], in [6] and in experiment [7] was inactive. The max response in [9] was -2.39% and -37.1%.
As to `CN(C)CC[C@@H](c1ccc(Cl)cc1)c1ccccn1`, the Potency entry in experiment [1] is “inactive”. The call in experiment [2], in experiment [5], in [6] and in experiment [7] was inactive. In experiment [8], the Potency is 26.4 µM (active). In addition, the max response in [8] was 25.3%.
Turning to `O=S(=O)(O)NC1CCCCC1`, the call in experiment [3] was inactive. The max response in experiment [4] was 2.33%; in [8], -6.77%; in experiment [9], -0.923%.
In the case of `CC(C)(C)c1onc(OCP(=O)(O)O)c1CC(N)C(=O)O` (stereo not given), the Potency result in [1] was “inactive”. Moreover, the outcome in [2], in [5], in experiment [6] and in [7] was inactive. For the same compound, in experiment [8], the max response was 18.1%.
Regarding `CC(O)CN(CCN(CC(C)O)CC(C)O)CC(C)O` (stereo not given), in [3], the result was inactive. Moreover, the max response in experiment [4] was -0.296%; in [8], 3.97%; in [9], -9.37%.
For `Oc1cccc(O)c1` the same measures were “inactive”, 0.509%, -1.48% and 11.8%.
